Screening data as filed in PubChem BioAssay.
Cruzain Triton = blocks cruzain activity in presence of Triton detergent; actives 0.43% (n = 200,000); Potency, µM, for inactives: max response, negative = inhibition, hits mostly inhibitors; purified cruzain, Z-FR-AMC fluorescence, 0.01% Triton; P25779;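 further: plate controls were neutral wells for no effect and buffer without enzyme for full effect; nearly all actives have a fitted effect of over 40% in size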
Target sequence (P25779 123-467 limits assumed): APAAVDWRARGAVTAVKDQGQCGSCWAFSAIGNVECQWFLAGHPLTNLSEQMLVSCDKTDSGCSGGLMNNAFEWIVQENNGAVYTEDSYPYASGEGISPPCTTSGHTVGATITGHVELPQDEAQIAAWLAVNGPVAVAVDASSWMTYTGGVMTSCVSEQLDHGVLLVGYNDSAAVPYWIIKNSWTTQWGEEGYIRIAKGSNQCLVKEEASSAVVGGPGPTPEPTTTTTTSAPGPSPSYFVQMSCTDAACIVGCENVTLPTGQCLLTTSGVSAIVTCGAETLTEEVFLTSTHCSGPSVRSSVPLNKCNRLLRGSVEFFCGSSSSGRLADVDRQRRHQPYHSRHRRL
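15 min RT preincubation of 1.5 nM cruzain with compound, then 2 uM Z-FR-AMC added; kinetic AMC fluorescence, 60 s delta. Triton X-100 0.01%, pH 5.5.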
Cruzain noTriton = cruzain (T. cruzi) inhibition without detergent. Potency, µM, for inactives: max response, negative = inhibition, most hits filed as inhibitors. actives 2.3% (n = 200,000). purified cruzain, Z-FR-AMC fluorescence, no detergent. P25779;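 further: plate controls were enzyme without inhibitor for no effect and buffer without enzyme for full effect; nearly all actives have a fitted effect of over 40% in size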
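Purified cruzain at 1.5 nM, pre-incubated 15 min with compound at room temperature in 100 mM sodium acetate pH 5.5, 5 mM DTT, 0.00005% Triton X-100. Reaction started with 2 uM Z-FR-AMC; AMC fluorescence increase over 60 s gives rate.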
Active calls of the source: *; ? = inconclusive. Rows were chosen to be rich in hits. Some 2.4% of all compounds tested hit in one or more screens of this group. The call rests on the fitted dose curve; in most records, active means well fitted curve in the direction sought with a large enough effect; inconclusive means small, poorly fitted or top-dose-only effect, or another doubt; inactive means no such curve, though single readings can be large; an effect the other way counts as inactive or inconclusive. Potency means the concentration at half of the fitted maximal effect.

SMILES	Cruzain Triton	Cruzain noTriton
O=c1cc(-c2cccs2)oc2ccc(Cl)cc12	-3%	0%
COc1ccc2cc(C(=O)NCc3ccc4c(c3)CCN4C(=O)c3ccccc3)[nH]c2c1	-1%	?
CCOc1ccc(S(=O)(=O)n2nc(C)c(S(=O)(=O)N3CCCCC3)c2C)cc1	0%	0%
C[C@@H](C(=O)Nc1ccc2ccccc2c1)[C@H]1C[C@]1(C)[C@H](NC(=O)Oc1ccc(F)cc1)c1ccccc1	1%	16µM*
CC(Oc1ccc2c(-c3ccccc3)cc(=O)oc2c1)C(=O)O (configuration not stated)	-1%	-4%
CCC(=O)Nc1ccccc1-c1nc2ccccc2n(C(C)C(=O)Nc2ccc(OC)cc2)c1=O (configuration not stated)	-3%	?
Cc1c(C)n(Cc2ccc(F)cc2)c2ccc(C(=O)N3CCN(c4ccc(Cl)cc4)CC3)cc12	2%	7.9µM*
CCOP(=O)(OCC)C(NC(=O)c1ccc(Cl)cc1)=C(Cl)Cl	2%	5%
COc1ccc(OC)c(-c2cc(C(=O)Nc3sc4c(c3C#N)CCC(C)C4)c3ccccc3n2)c1 (configuration not stated)	1%	?
Cc1ccccc1OCC(=O)NCC(c1ccc(Cl)cc1)N1CCCCC1 (configuration not stated)	-1%	-2%
COc1ccc(OC)c(-c2cn(S(=O)(=O)c3ccccc3)nc2N)c1	-14%	-1%
Cc1cccc(S(=O)(=O)Nc2nc3ccccc3nc2Nc2ccc3c(c2)OCO3)c1	-6%	16µM*
COc1ccc(-n2cc(C(=O)NCc3ccccc3Cl)c3ccccc3c2=O)cc1	-1%	0%
Cc1noc(C)c1-c1nc(Nc2ccc(F)cc2)c2ccccc2n1	0%	?
C=CCn1c(SCC(=O)Nc2nccs2)nnc1-c1cc2cccc(OC)c2o1	5%	25µM*
Cc1ccc(/C=C/C(=O)Nc2nc3ccccc3[nH]2)cc1	3%	25µM*
CS(=O)(=O)Oc1ccccc1/C=C1/N=C(c2ccc(F)cc2)OC1=O	14µM*	16µM*
O=[N+]([O-])c1ccc(N/N=C/c2ccc[nH]2)cc1	-24%	25µM*
CCOC(=O)c1c(NC(=O)c2ccccc2OCC)sc2c1CCC(CC)C2 (configuration not stated)	-1%	2%
COc1ccccc1NC(=O)C1=C(C)Nc2nc(SCc3cc(C)ccc3C)nn2C1c1ccccc1 (configuration not stated)	-1%	4%
COc1ccc(CNC(=O)Cc2c(C)c3c(O)cc(C)cc3oc2=O)cc1	0%	-4%
COc1cc(OC)c(NC(=O)c2cc(C)nc3c2c(C)nn3-c2ccc(C)cc2)cc1Cl	0%	-4%
Cc1nc(C(=O)Nc2cc(Cl)ccc2Cl)nn1-c1cc(OC(C)C)c(Cl)cc1Cl	4%	25µM*
Cc1ccc(NS(=O)(=O)c2cc([N+](=O)[O-])ccc2NNC(=S)Nc2cc(C)ccc2C)c(C)c1	-10%	?
Cc1cc(C)n2nc(-c3ccc(F)cc3)nc2n1	7%	-6%
SMILES	Cruzain Triton	Cruzain noTriton
CCc1ccc(NS(=O)(=O)c2ccc(-c3cc(C)no3)cc2)cc1	-15%	-9%
Cc1ccc(NC(=O)CSc2nccn2Cc2ccco2)cc1Cl	-8%	-4%
COc1ccc(Cn2c(O)c(C=Nc3ccccc3)c3ccccc3c2=O)cc1	-5%	?
Cc1ccc(-c2cc(NC(=O)COc3ccc(Cl)cc3C)on2)cc1	-1%	10µM*
C/C(=N/NC(=O)c1ccc(C)s1)c1cccc(NC(=O)COc2ccc(Cl)cc2Cl)c1	-1%	13µM*
COc1ccc(S(=O)(=O)Nc2nc3ccccc3nc2Nc2ccc3c(c2)OCO3)cc1	-5%	?
CC(C)c1ccc(NC(=O)c2ccc(NC(=O)CCS(=O)(=O)c3cccs3)cc2)cc1	-4%	32µM*
COc1ccc(CCNC(=O)c2cc3c(-c4ccc(OC)c(OC)c4)nn(C)c3s2)cc1OC	-11%	?
Cc1onc(-c2c(F)cccc2Cl)c1C(=O)OCC(=O)NC(c1ccccc1)c1ccccc1	-4%	32µM*
CC(C)C(C(=O)Nc1nccs1)c1ccccc1 (configuration not stated)	1%	7%
Cc1cc(/C=N/NC(=O)Cn2c3ccccc3c(=O)c3ccccc32)c(C)n1-c1ccc(Cl)cc1	-4%	3.2µM*
Cn1cc(SCC(=O)Nc2ccc3c(c2)OCO3)c2ccccc21	-6%	-17%
CC1CCN(C(=O)CSc2nc(-c3ccc(C(C)C)cc3)no2)CC1	-4%	15%
COC(=O)c1cc2oc3ccccc3c2n1Cc1cccc(C)c1	-30%	?
COc1ccc2cc3cc(C(=O)N4CCN(Cc5ccc6c(c5)OCO6)CC4)oc3nc2c1	32µM*	0%
COCCCn1c(=N)c(C(=O)NCc2ccco2)cc2c(=O)n3cccc(C)c3nc21	-8%	-17%
Cc1ccc(NC(=O)Cn2c(=O)n(-c3ccc(C)cc3)c(=O)c3ccc(C(=O)NCc4ccccc4Cl)cc32)cc1	-1%	-2%
COc1ccc(OC)c(NC(=O)c2ccc3c(c2)c(C)c(C)n3Cc2ccc(F)cc2)c1	1%	5µM*
COc1ccc(C(=O)OCc2cc(=O)n3nc(C4CC4)sc3n2)cc1OC	5%	-12%
CN(C)S(=O)(=O)c1cccc(NC(=S)N/N=C/C(c2ccccc2)c2ccccc2)c1	-5%	32µM*
O=C(Nc1ccc(Cl)c(-c2nc3ccccc3o2)c1)c1cccc2c(Cl)cccc12	-2%	1%
Cc1ccccc1-n1c(SCC(=O)N/N=C/C=C/c2ccccc2[N+](=O)[O-])nc2ccccc2c1=O	-1%	?
O=S(=O)(Nc1ccc2c(c1)nc1n2CCN(Cc2ccccc2)C1)c1ccc(Cl)cc1	-3%	25µM*
O=C(Nc1ccc(-c2nc3ccccc3o2)c(O)c1)c1ccccc1	3%	-7%
COCCCNc1oc(/C=C/c2cc(OC)c(OC)c(OC)c2)nc1C#N	25µM*	20µM*
SMILES	Cruzain Triton	Cruzain noTriton
Cc1cccc(C)c1NC(=O)CN(Cc1ccc(Br)cc1)S(=O)(=O)c1ccccc1	-7%	-2%
O=C(Nc1sc2c(c1C(=O)NCC1CCCO1)CCC2)c1cc(=O)c2ccccc2o1 (configuration not stated)	-2%	-4%
CCCCCCCCC/C=C/CC1CC(=O)OC1=O (configuration not stated)	-4%	?
C[C@@]12CC(=O)C3=C(CCCC3=O)N1CCc1ccccc12	1%	10%
Cc1ccc(S(=O)(=O)NCC(c2ccc(N(C)C)cc2)N2CCc3ccccc32)cc1 (configuration not stated)	-4%	-4%
O=C(CSc1nc2ccccc2c(=O)n1-c1ccccc1)NCc1ccc2c(c1)OCO2	1%	-1%
COc1ccc(OC(=O)c2nc(SCc3ccc(C)cc3)ncc2Cl)cc1	-1%	20µM*
C=CCN(CC=C)S(=O)(=O)c1ccc(NC(=S)NC(=O)c2ccc(-c3ccccc3)cc2)cc1	1%	-8%
Cc1cccc(CNC(=O)c2ccc3c(c2)c(C)c(C)n3Cc2ccccc2)c1	2%	?
O=[N+]([O-])c1cccc(/C=N/Nc2nc(N3CCOCC3)nc(N3CCOCC3)n2)c1	-3%	-3%
O=C(c1cccc(C(=O)N2CCN(c3ncccn3)CC2)c1)N1CCN(c2ncccn2)CC1	6%	-7%
CCN(CC)S(=O)(=O)c1cccc(NC(=O)C2SC(=Nc3ccc(C)cc3C)C(C(=O)NC(C)COC)=C2N)c1 (configuration not stated)	1%	-11%
Cc1ccc(/C=N/NC(=O)c2cc3c(ccc4ccccc43)o2)cc1[N+](=O)[O-]	-2%	6.3µM*
CC(C)(C)c1ccc(Oc2ccc(NC(=O)CCC(=O)OCC(=O)c3ccccc3)cc2)cc1	-10%	?
COc1ccc(-c2sc(NC(C)=O)nc2-c2ccccc2)cc1	-10%	14%
COC(=O)c1cccc(Nc2c(-c3ccc(SC)cc3)nc3nc[nH]n23)c1	-7%	6%
Cc1ccc(NC(=O)Cn2nc(-c3ccccc3)nc(Cc3ccccc3)c2=O)cc1	1%	-12%
COc1cccc(CNC(=O)c2cc3c(s2)-c2c(C)cccc2OC3)c1	-6%	?
